# Most compounds without a hit are left out; they make up all but 5.2% or so of the library.
# Sfp PPTase inh – Sfp phosphopantetheinyl transferase inhibition | Q9F4F7 | Biochemical Sfp PPTase activity, qHTS | Potency, µM, for inactives: largest response in the series, negative = inhibition, actives largely listed as inhibitors | actives 3.5% (n = 310,000) | AID 1490;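 note: the enzyme is Sfp with the accession as filed and its product quenches rhodamine fluorescence; potency is the fitted concentration of half-maximal effect; 0% = enzyme reaction without inhibitor and -100% = no enzyme wells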
#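 Reaction rates are the 30-min fluorescence difference (ex 525, em 598 nm) in wells containing 15 nM Sfp, 5 uM rhodamine-CoA and 12.5 uM BHQ-2-YbbR at pH 7.6 with 10 mM MgCl2.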
# Tau ThT inhib – inhibitors of human tau fibril formation, thioflavin T binding. P10636. recombinant tau K18 P301L, heparin-induced fibrillization, ThT fluorescence. Potency, µM (titrated, usually from 57.4 µM), without a hit: top-dose activity, negative = inhibition, usual class: inhibitors. actives 2.1% (n = 270,000); note: potency is the fitted concentration of half-maximal effect; nearly all actives have a fitted effect of over 55% in size
# Target sequence (P10636 561-689 P618L limits assumed): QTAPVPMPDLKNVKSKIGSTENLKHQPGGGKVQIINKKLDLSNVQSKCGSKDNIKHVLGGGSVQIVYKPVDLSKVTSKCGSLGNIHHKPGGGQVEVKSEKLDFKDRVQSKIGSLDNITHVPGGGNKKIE
#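 Heparin-induced (20 uM) aggregation of recombinant human K18 P301L tau, 15 uM unlabeled with 0.24 uM labeled, pH 7 acetate buffer, 6 hr at 37 C with compound. Fibrils quantified by 30 uM ThT fluorescence after 1 hr ambient incubation.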
# FBPA coupling cs – coupling enzyme interference in Giardia aldolase counter-screen. coupling enzyme system counterscreen, AmpLite Red fluorescence. activity change, negative = inhibition, % at 58.2 µM, hits read low. actives 0.67% (n = 290,000); in the data active = activity change below about -30%
#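 Fluorescence at 525 nm excitation and 598 nm emission measured inhibition of the coupled detection system without aldolase. Compounds (at 57.5 uM final) were preincubated 10 min at room temperature with coupling enzyme reagent before a 20 min substrate/AmpLite Red step.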
# Tau FP inhib – tau fibrillization inhibition (FP); P10636; K18 P301L tau heparin fibrillization, Alexa594 FP, 6 h; Potency, µM (top dose mostly 57.7 µM), without a hit: at the highest dose activity, negative = inhibition, most hits filed as inhibitors; actives 0.39% (n = 280,000); AID 1468; note: potency is the fitted concentration of half-maximal effect; nearly all actives have a fitted effect of over 55% in size
#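 Heparin (20 uM) drove fibril formation of recombinant tau K18 P301L, 15 uM unlabeled with 0.24 uM Alexa 594 label, for 6 hr at 37 C in 100 mM sodium acetate pH 7. Fluorescence polarization (555/632 nm) read 1 hr after 30 uM ThT.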
# Tau fluor counter – counter-screen for tau fibril formation inhibitors. Potency, µM (top dose mostly 57.7 µM), for the others: at the highest dose activity change, negative = decrease. actives 0.93% (n = 280,000). tau K18 P301L (four-repeat tau fragment) Alexa594 fluorescence, heparin fibrillization. AID 1463; note: potency is the fitted concentration of half-maximal effect; nearly all actives have a fitted effect of over 55% in size
#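 Human K18 P301L tau (15 uM unlabeled plus 0.24 uM Alexa 594-labeled, final) in 100 mM sodium acetate pH 7 was mixed with compound and 20 uM heparin and incubated 6 hr at 37 C.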
# * = called active by the depositor; u = inconclusive; x = no result shown; [ ] = remark or other dose. Unless noted, calls come from the whole dose curve; as a rule, active = well fitted curve in the direction sought with a large enough effect; inconclusive = small, poorly fitted or top-dose-only effect, or another doubt; inactive = no such curve, though single readings can be large; an effect the other way counts as inactive or inconclusive. Unless noted, % is set by controls: 0 for no effect and ±100 for the full control effect.
SMILES,Sfp PPTase inh,Tau ThT inhib,FBPA coupling cs,Tau FP inhib,Tau fluor counter
Cn1nc(-c2ccccc2)cc1NC(=O)Nc1ccc(C(C)(C)C)cc1,25.3%,-0.3%,-5.5,28.2µM*,12.6µM*[quencher]
CC(C)(C)NC(=O)c1oc2ccccc2c1NC(=O)c1ccc(F)cc1,x,2.2%,x,-18.9%,-20.9%
CCn1nc(C)c2c(-c3ccccc3)cc(=O)n(C(C)C(=O)NCc3ccccc3OC)c21 (centres undefined),x,-17.0%,x,-2.2%,-5.4%
COc1ccccc1CC(=O)NC1CCCc2ccccc21 (centres undefined),4.0%,-9.7%,0.2,-5.5%,-14.6%
COc1cc(Cl)c(S(=O)(=O)NCCc2c(C)[nH]c3c(C)cccc23)cc1Cl,x,u,x,21.7%,15.8µM*[quencher]
O=C(NCC1CCCO1)C1c2ccccc2Oc2ccccc21 (centres undefined),27.6%,1.5%,0.0,-6.9%,-0.3%
CN(C)c1ccc(N=Nc2cccc3ccoc23)cc1,44.7µM*,1.41µM*,-1.1,11.4%,15.8µM*[quencher]
O=C(Nc1cc(Cl)cc(Cl)c1)C(NCCO)c1ccccc1 (centres undefined),35.5µM*,-4.2%,-2.2,3.5%,1.6%
Cc1ccccc1NC1=C/C(=N\S(=O)(=O)c2ccc(C(=O)O)cc2)c2ccccc2C1=O,-27.8%,x,-43.9*,x,x
O=C1N=C(O)CN1/N=C\c1ccc(-c2ccc([N+](=O)[O-])cc2)o1,-3.4%,14.1µM*,1.3,2.5%,-10.5%
O=C(Cn1c2ccccc2c(=O)c2ccccc21)N/N=C/c1ccc(N2CCCC2)c([N+](=O)[O-])c1,-10.9%,2.5%,-1.9,6.6%,5.1%
CC(=O)OCC1OC(C#Cc2ccc(C)cc2C)C=CC1OC(C)=O (centres undefined),4.1%,u,-0.9,-10.6%[11.6 µM],-13.3%[11.6 µM]
O=C(Cn1c(=O)nc(-c2ccccc2)c2cc(Cl)ccc21)N1CCN(c2ccc(F)cc2)CC1,x,-15.4%,x,2.6%,0.6%
CNC(=S)NNC(=O)c1ccccc1Br,-20.8%,-21.7%,0.0,-17.4%,-13.5%
CCOc1cc2[nH]c(=O)n(CCCCC(=O)N3CCN(c4ccccc4)CC3)c(=O)c2cc1OCC,x,-5.7%,x,-8.8%,-10.2%
CC1(C)CC(=O)C(c2c[nH]c3ccccc23)C(=O)C1,79.4µM*,u,-0.1,-14.8%,-17.1%
COc1cc(NC(=O)COc2ccccc2[N+](=O)[O-])ccc1NC(=O)c1cccs1,15.8µM*,-4.3%,0.9,-3.6%,-7.0%
NCCCC[C@H](NC(=O)[C@@H]1CCCN1C(=O)[C@H](CO)NC(=O)[C@H](CC(=O)O)NC(=O)CNC(=O)[C@H](CCCN=C(N)N)NC(=O)CN)C(=O)O,-23.1%,x,0.2,x,x
COc1ccccc1NC(=O)c1cc(S(=O)(=O)NCCC2=CCCCC2)ccc1F,x,-0.2%,x,-7.7%,-27.5%
CCc1ccc(-n2nc(CO)c(C(=O)NCc3ccccn3)n2)cc1,x,-14.8%,x,0.6%,-5.6%
CCOC(=O)Cc1csc(NC(=O)c2sc3nc4c(C)cc(C)cc4cc3c2N)n1,-14.4%,15.8µM*,5.2,2.6%,u
Cn1c(=O)c2sccc2n2c(CCC(=O)NCc3ccc(F)cc3)nnc12,x,-0.9%,x,-3.6%,-4.1%
COc1ccc(N=Cc2nc(-c3ccco3)oc2O)cc1,10.4%,15.8µM*,0.5,7.1%,u
Cn1c(N)c(C(=O)NCc2ccccc2)sc1=S,22.4µM*,-15.8%,1.1,-2.7%,-11.7%
CCC(=O)NNC(=S)NC(=O)c1ccc(C)cc1,56.2µM*,-9.8%,-1.1,-2.0%,3.9%
SMILES,Sfp PPTase inh,Tau ThT inhib,FBPA coupling cs,Tau FP inhib,Tau fluor counter
CCCCN(C)CCNC(=O)c1ccc(Cn2c(=O)[nH]c3cc(OC)c(OC)cc3c2=O)cc1,x,-15.3%,x,u,-16.9%
O=C(NCc1ccco1)C1CC(c2ccc(Cl)c(Cl)c2)=NO1 (centres undefined),14.8%,11.9%,6.7,-4.3%[2.34 µM],14.7%
COC(=O)N[C@@H](c1cccc(F)c1)[C@@H](C)[N+](=O)[O-],6.7%,-1.3%,-0.4,-11.7%,-8.1%
O=C(O)CC12CSc3[nH]c(=O)sc3C1c1ccccc1OC2=O (centres undefined),14.1µM*,25.1µM*,-11.3,u,-19.4%
C(=C\c1ccco1)/c1ccc2ccccc2n1,50.1µM*,31.6µM*,-5.0,u,-22.1%
CCOC(=O)c1cnc2ccccc2c1Nc1ccc(N2CCOCC2)cc1,x,u,x,0.6%,-26.7%
CC(C)Cn1cc(C(=O)N2CCN(c3cccc(Cl)c3)CC2)c2c3ccccc3n(C)c2c1=O,x,-16.2%,x,6.3%,-7.4%
O=C(Nc1nnc(C(F)(F)F)s1)c1ccc(Br)s1,2.2%,10.2%,-34.2*,2.6%,2.2%
OC[C@@H]1[C@@H](c2ccc(Cl)cc2)C(c2ccccc2)=NN1c1ccccc1,12.6%,u,-7.3,7.3%[81.3 µM],10µM*[quencher]
CN(C)c1ccc(-c2cc(N(C)Cc3ccco3)ncn2)cc1,-15.8%,x,1.4,x,x
COC(=O)c1cccc(-c2ccc(C(c3c(C)[nH][nH]c3=O)c3c(C)[nH][nH]c3=O)o2)c1,8.91µM*,7.94µM*,-45.5*,u,-25.5%
COC(=O)c1cc2sc(Cl)cc2n1Cc1nc(-c2ccccc2)oc1C,79.4µM*,-7.1%,-0.9,-0.7%,-9.4%
O=C(O)c1cc(O)c2c(c1)[C@H]([C@H]1c3cc(C(=O)O)cc(O)c3C(=O)c3c(O[C@@H]4OC(CO)C(O)C(O)C4O)cccc31)c1cccc(O[C@@H]3OC(CO)C(O)C(O)C3O)c1C2=O (some centres undefined),56.2µM*,22.4µM*,-39.4*,u,u
O=C(O)c1ccc(B(O)O)cc1,36.3%,0.7%,4.4,1.9%,0.4%
C#CCOc1ccccc1CNC1CCN(Cc2ccccc2)CC1,79.4µM*,x,-0.9,x,x
Cc1ccccc1C(=O)NCC(c1cccnc1)N1CCc2ccccc21 (centres undefined),x,-5.3%,x,-11.8%,-15.9%
CC(=O)c1cccc(NC(=O)CN2CCN(Cc3ccccc3)CC2)c1,56.2µM*,x,-1.2,x,x
Cc1n[nH]c(=S)n1/N=C/c1ccccc1OCc1ccc(Cl)cc1,50.1µM*,-5.6%,-5.6,-8.2%,-13.5%
COc1cccc2c1C(=O)c1c(O)c3c(c(O)c1C2=O)C[C@](O)(C(=O)CO)C[C@@H]3O[C@H]1C[C@H](N)[C@@H](O)[C@H](C)O1,10.8%,x,x,x,x
COC(=O)c1cc(NC(=O)c2nccnc2C(=O)O)cc(C(=O)OC)c1,56.2µM*,-16.3%,2.8,-0.5%,-7.7%
OCC1OC(Oc2cccc3ccccc23)C(O)C(O)C1O (centres undefined),10.8%,x,0.5,x,x
O=C(Nc1ccc(Oc2ccc(NC(=O)Nc3ccc([N+](=O)[O-])cc3)cc2)cc1)Nc1ccc([N+](=O)[O-])cc1,15.7%,6.31µM*,-0.2,25.1µM*,4.47µM*[quencher]
CCOc1ccc(NC(=O)NCCc2c(C)nn(C)c2C)cc1,x,-13.5%,x,5.6%,-3.8%
FC(F)(F)c1ccccc1/C=N/Nc1ccccn1,79.4µM*,-7.4%,1.0,-13.1%,-12.9%
